Data published in PubChem BioAssay AID686979 (National Center for Advancing Translational Sciences (NCATS), 2013).
The whole screen tested about 420,000 compounds, of which about 50,000 (12%) were called active. Where a call stands in place of a potency, no number is given. Not shown: some 26% with an inconclusive outcome. The sample holds actives, similar compounds and a random draw of the others, so the mix is not that of the screen. Calls follow the shape of the dose curve; as a rule, active = well fitted inhibition curve with a large enough effect; inconclusive = small, poorly fitted or top-dose-only effect; inactive = flat fitted curve, though single readings scatter.

Assay: qHTS for Inhibitors of human tyrosyl-DNA phosphodiesterase 1 (TDP1): qHTS in cells in presence of CPT; also: nearly all actives have a fitted effect of over 55% in size
Settings: chicken DT40 Tdp1-/-;hTDP1 cells + 20 nM CPT, ATP luminescence, 48 h; series mostly up to 46.2 µM
Procedure, shortened: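 Chicken DT40 Tdp1-/- cells stably complemented with human TDP1 were seeded at 400 cells/well in medium containing 20 nM camptothecin, exposed to pin-transferred compounds, and grown at 37 °C for at least 48 hr. Viability was read as ATP luminescence.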
Potency is read from the fitted curve at half-maximal effect.

SMILES | Potency
COc1ccc(C(=O)N/N=c2\oc3ccccc3cc2C(N)=O)cc1 | inactive
O=C1C(Cl)=C(Oc2ccccc2)C(=O)c2ccccc21 | 0.326 µM (active)
O=C(COC(=O)c1cc2c(s1)CCCC2)NCc1ccccc1Cl | inactive
Cc1ccc(NS(=O)(=O)c2ccc(C(=O)NCCCN3CCOCC3)cc2)cc1 | inactive
CC1(C)NC(=O)N(CC(=O)N2CCN(S(=O)(=O)c3ccccc3F)CC2)C1=O | inactive
CC1CCN(CC(O)COc2ccc(C(=O)c3ccccc3)cc2)CC1 (configuration not stated) | inactive
CN(CC(=O)NCc1ccncc1)S(=O)(=O)c1ccc(Br)cc1 | inactive
Cc1c(NC(=O)c2cccnc2)c(=O)n(-c2ccccc2)n1C | inactive
CCOC(=O)C1=C(C)N(C[C@@H]2CC[C@@H](Cc3ccc(-c4ccccc4)cc3)O2)C(=O)NC1c1ccc([N+](=O)[O-])cc1 (some centres not stated) | 23.1 µM (active)
CC(=O)Nc1ccc(S(=O)(=O)Oc2ccc(/C=N/N=C3/NC(=O)C(CC(=O)O)S3)cc2)cc1 (configuration not stated) | inactive
CCCCN(C(=O)c1cccc(N2C(=O)c3ccccc3C2=O)c1)c1c(N)n(CCCC)c(=O)[nH]c1=O | inactive
COc1ccc(OCCCn2c(C)nc3cc(C)c(C)cc32)cc1 | 11.6 µM (active)
CCCCc1nc(NCCN)c(C#N)c2c1CSC(C)(C)C2 | 20.6 µM (active)
Cc1ccc(NS(=O)(=O)c2cccs2)cc1S(=O)(=O)N1CCCCCC1 | inactive
Cc1ccccc1OCC(=O)NCC(=O)OCC(=O)c1ccc2ccccc2c1 | inactive
O=C(Nc1ccc(S(=O)(=O)NCC2CCCO2)cc1)c1ccc(F)cc1 (configuration not stated) | 14.6 µM (active)
O=C1C(=O)N(CCN2CCOCC2)C(c2cccc(Cl)c2)/C1=C(/O)c1ccc2c(c1)OCO2 (configuration not stated) | inactive
CCCCCC(=O)Nc1ccc(C(=O)N/N=C/c2ccc([N+](=O)[O-])cc2)cc1 | inactive
COc1cc(NC(=O)c2noc3c2CSc2ccccc2-3)cc(OC)c1OC | 9.2 µM (active)
CCOc1ccc(NS(=O)(=O)c2ccc(C)c(C(N)=O)c2)cc1 | 20.6 µM (active)
O=C1c2ccccc2C(=O)N1CCC(O)C[N+](=O)[O-] (configuration not stated) | inactive

SMILES | Potency
CC(=O)c1ccc(S(=O)(=O)NC2CC(=O)N(c3ccc4c(c3)OCCO4)C2)cc1 (configuration not stated) | inactive
Cc1ccc(-c2noc(CCC(N)=O)n2)cc1 | inactive
CCCCCNC(=O)c1cccnc1SCC(=O)Nc1ccccc1OC | inactive
O=C(C1COc2ccccc2O1)N(Cc1cccnc1)c1nc2c(F)cc(F)cc2s1 (configuration not stated) | inactive
CC(C)Cn1cnc2c1c(=O)n(CC(=O)NN)c(=O)n2Cc1ccccc1 | inactive
CCCCC(=O)Nc1nnc(S(=O)(=O)N(C)Cc2ccco2)s1 | inactive
C=CCOc1ccc(/C=C/C(=O)OCC(=O)NC(C)c2ccc(F)cc2)cc1 (configuration not stated) | inactive
Cn1cc(CN2CCCCC2c2ccccn2)c(-c2ccc3c(c2)OCCO3)n1 (configuration not stated) | inactive
Brc1ccc(OCCn2ccnc2)cc1 | inactive
O=C(O)c1ccc(Cn2c(=S)[nH]c3cc(Cl)ccc3c2=O)cc1 | inactive
CCOC(=O)c1ccc(NC(=O)CNC(=O)c2ccco2)cc1 | inactive
Nc1nc2c(ncn2[C@@H]2O[C@H](CNCc3ccc(OCCCN4CCOCC4)cc3)[C@@H](O)[C@H]2O)c(=O)[nH]1 | inactive
CCCCC(=O)NCc1ccc(F)cc1 | inactive
COC(=O)c1sccc1-n1cccc1C(=O)C(=O)N1CCCCC1 | inactive
Cn1c(N)c(C(=O)COC(=O)c2ccc3ccccc3c2)c(=O)n(C)c1=O | inactive
CCC(C)CCN1CCN=C1N(C)C (configuration not stated) | inactive
O=c1oc2ccccc2c(NC2CCCCC2)c1NS(=O)(=O)c1ccc(Cl)cc1 | inactive
CCOC(=O)NN1C(=O)c2ccccc2NC1c1ccccc1O (configuration not stated) | 16.4 µM (active)
Cn1c(=O)c2c(ncn2CC(=O)N/N=C/c2cn[nH]c2-c2ccc(F)cc2)n(C)c1=O | inactive
O=C1NC[C@H](CCCCN2C[C@H](Cc3ccc(O)cc3)N(CCc3ccccc3)C(=O)C2=O)N(CCc2ccccc2)C1=O | inactive
CCOc1cc(/C=C2/N=C(c3ccc(C(C)(C)C)cc3)OC2=O)cc(Cl)c1OS(C)(=O)=O | 18.4 µM (active)

SMILES | Potency
Cc1noc(C)c1C(=O)NCC1COc2ccccc2O1 (configuration not stated) | inactive
Cc1cc(C)c(S(=O)(=O)NCC(c2ccc3c(c2)OCO3)N2CCOCC2)c(C)c1 (configuration not stated) | inactive
Cc1[nH]c2ccc(C(=O)N3CCN(C)CC3)cc2c1C | inactive
CC(C)(CCl)C(=O)Nc1ccc(Sc2ccc(F)cc2)cc1 | 5.8 µM (active)
CCCN(CCC)c1ccc(C(O)c2nnc(-c3ccccc3)o2)cc1 (configuration not stated) | inactive
COc1ccccc1NC(=O)CN1C(=O)c2ccccc2Sc2ccc(C(=O)N3CCCC3)cc21 | inactive
c1ccc(-c2ccc(OCCN3CCOCC3)cc2)cc1 | inactive
Oc1c(C(c2ccc(F)cc2)N2CCN(Cc3ccccc3)CC2)sc2nc(-c3ccco3)nn12 (configuration not stated) | inactive
COc1ccccc1CNC(=O)C1CCN(C(=O)[C@@H]2Cc3ccccc3CN2)CC1 | inactive
CC1(C)C2CC[C@]3(C)C(CC=C4[C@@H]5C[C@@](C)(CO)CC[C@]5(C(=O)O)CC[C@]43C)[C@@]2(C)CC[C@@H]1O (some centres not stated) | inactive
CN1CCN(S(=O)(=O)c2cccc(C(=O)Nc3sccc3C#N)c2)CC1 | inactive
Cc1ccc(NC(=S)NCc2ccccc2Cl)c(C)c1 | 23.1 µM (active)
COc1ccc(C(=O)NCCCN2CCOCC2)cc1Br | inactive
COC(=O)CCNc1ccc2c(c1)OCCO2 | inactive
COc1ccc(Cl)cc1NC(=O)CSc1nc2ccccc2c2nc(-c3ccccc3)nn12 | inactive
CC1(c2cccc(N)c2)OCCO1 | inactive
Cc1ccc(SCC(=O)c2sc(-c3ccccc3)nc2C)cc1 | inactive
Cc1ccccc1CNC(=O)CCC(=O)N1Cc2ccccc2Oc2ncccc21 | inactive
CCN1C(=O)N[C@@H](c2ccccc2)C(C(=O)OC)=C1C | inactive
O=C(CCN1C(=O)C2C3CCC(C3)C2C1=O)Nc1ccc(Cl)cc1Cl (configuration not stated) | inactive
